Results filed as inconclusive are left out. Calls of active or inactive are those of the source. The call rests on the fitted dose curve; in most records, active means well fitted inhibition curve with a large enough effect; inconclusive means small, poorly fitted or top-dose-only effect; inactive means no such curve, though single readings can be large or run the other way.
experiment: InCell qHTS Assay for Inhibitors of the mTORC1 Signaling Pathway in MEF (Tsc2-/-, p53-/-) Cells: Hit Validation; conditions: phospho-rpS6 immunofluorescence, 24 h; activity change, negative = inhibition: at 38.3 µM (top of the series);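 further: phospho-S6 Ser235/236 signal normalized to propidium iodide cell count per well; nearly all actives have a fitted effect of over 75% in size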
Potency means the concentration at half of the fitted maximal effect.

**Q.** For `CCc1ccc(OCC(=O)N(Cc2ccc(C)cc2)Cc2ccco2)cc1`, which activity change, negative = inhibition is on record?
**A.** The activity change, negative = inhibition was -100%.

**Q.** With `COC(=O)c1cc2sc(C)cc2n1Cc1ccccc1` as the molecule, how does the activity change, negative = inhibition read?
**A.** Its activity change, negative = inhibition is -100%.

**Q.** Which Potency does the source give for `Cc1cccc(-n2nnnc2S(C)(=O)=O)c1` here?
**A.** Its Potency is 3.29 µM (active).

**Q.** With `CCCCS(=O)(=O)c1nc(-c2ccc(Br)cc2)cc(-c2ccccc2)c1C#N` as the molecule, how does the Potency read?
**A.** The Potency was 16.5 µM (active).

**Q.** With `CCOc1cccc(C2CC(=O)Nc3cc4c(cc32)OCCO4)c1` (configuration not stated) as the molecule, how does the activity change, negative = inhibition read?
**A.** The activity change, negative = inhibition was -14.6%.

**Q.** Which activity change, negative = inhibition does the source give for `Cc1ccc(C(=O)CC2(O)C(=O)N(Cc3ccccc3F)c3ccccc32)cc1` (configuration not stated) here?
**A.** Its activity change, negative = inhibition is -100%.

**Q.** For `O=C(Nc1ccc2oc(-c3ccc4ccccc4c3)nc2c1)c1cc(Br)ccc1Cl`, which Potency is on record?
**A.** The Potency was 18.5 µM (active).

**Q.** For `COc1cccc(C(=O)Nc2ccc(-c3cc(C(F)(F)F)nn3-c3ccccc3)cc2)c1`, which activity change, negative = inhibition is on record?
**A.** Its activity change, negative = inhibition is -100%.

**Q.** For `Cc1ccc(C(=O)c2cn(CC(=O)NCc3ccccc3Cl)c3nc(C)ccc3c2=O)cc1`, which activity change, negative = inhibition is on record?
**A.** The activity change, negative = inhibition was -100%.

**Q.** With `Cc1cccc(C)c1Nc1sc(C(=O)c2ccccc2)c(N)c1S(=O)(=O)c1ccccc1` as the molecule, how does the activity change, negative = inhibition read?
**A.** Its activity change, negative = inhibition is -100%.

**Q.** With `CCc1ccc(S(=O)(=O)N(C(=O)c2ccncc2)c2ccc3oc(C)c(C(=O)OC)c3c2)cc1` as the molecule, how does the activity change, negative = inhibition read?
**A.** Its activity change, negative = inhibition is -100%.

**Q.** With `COc1ccc(-n2ncc3c(NCCCOC(C)C)ncnc32)cc1` as the molecule, how does the activity change, negative = inhibition read?
**A.** The activity change, negative = inhibition was -100%.

**Q.** With `CCN(CC)CCNC(=O)c1ccc(Cn2c(=O)c3cccn3c3cccnc32)cc1` as the molecule, how does the activity change, negative = inhibition read?
**A.** The activity change, negative = inhibition was -100%.

**Q.** With `COc1cc(CN(C(=O)COc2ccc(C)c(C)c2)c2ccccn2)cc(OC)c1OC` as the molecule, how does the activity change, negative = inhibition read?
**A.** Its activity change, negative = inhibition is -100%.

**Q.** Which activity change, negative = inhibition does the source give for `O=C(CN(CCc1ccccc1)S(=O)(=O)c1ccccc1)NCc1ccc(Cl)cc1` here?
**A.** The activity change, negative = inhibition was -100%.

**Q.** Which activity change, negative = inhibition does the source give for `Cc1cc(OCC(=O)NCC2(N3CCN(C)CC3)CCCCC2)cc(C)c1Cl` here?
**A.** The activity change, negative = inhibition was -100%.

**Q.** For `COc1ccc(OC)c(Nc2c3c(nc4ccccc24)CCC3)c1`, which activity change, negative = inhibition is on record?
**A.** Its activity change, negative = inhibition is -25.7%.

**Q.** Which Potency does the source give for `CC1C(=O)N2CCCc3cc(S(=O)(=O)Nc4ccc(Br)cc4F)cc1c32` (configuration not stated) here?
**A.** Its Potency is 14.7 µM (active).

**Q.** With `COc1ccc(CCNC(=O)C(C)n2nc(C)c3sc4ccccc4c3c2=O)c(OC)c1` (configuration not stated) as the molecule, how does the activity change, negative = inhibition read?
**A.** The activity change, negative = inhibition was -100%.

**Q.** With `O=C(c1ccc(CS(=O)c2ccccc2Cl)o1)N1CCN(c2cccc(C(F)(F)F)c2)CC1` (configuration not stated) as the molecule, how does the activity change, negative = inhibition read?
**A.** The activity change, negative = inhibition was -28.2%.

**Q.** For `CCCCN1C(=O)C(O)(CC(=O)c2ccc(C(C)(C)C)cc2)c2ccccc21` (configuration not stated), which activity change, negative = inhibition is on record?
**A.** Its activity change, negative = inhibition is -28.2%.

**Q.** For `Cc1cccc(NS(=O)(=O)c2ccc3[nH]c4c(c3c2)CCCCCC4)c1`, which activity change, negative = inhibition is on record?
**A.** The activity change, negative = inhibition was -100%.

**Q.** With `Cc1nc2ccc(S(=O)(=O)CCC(=O)Nc3ccc(Cl)cc3)cc2s1` as the molecule, how does the activity change, negative = inhibition read?
**A.** Its activity change, negative = inhibition is -100%.

**Q.** Which activity change, negative = inhibition does the source give for `CCCCN(CC)CCNC(=O)C1CCN(c2nnc(C)c3c(C)n(-c4ccc(C)cc4)nc23)CC1` here?
**A.** The activity change, negative = inhibition was -100%.

**Q.** For `CN1CCN(C2(CNC(=O)COc3ccc(C(C)(C)C)cc3)CCCCC2)CC1`, which activity change, negative = inhibition is on record?
**A.** The activity change, negative = inhibition was -100%.

**Q.** With `COc1ccccc1N=c1scc(-c2ccc(S(=O)(=O)N3CCCC3)cc2)n1C` as the molecule, how does the activity change, negative = inhibition read?
**A.** Its activity change, negative = inhibition is -100%.

**Q.** With `CC(C)CS(=O)(=O)c1oc(-c2ccc(F)cc2)nc1S(=O)(=O)c1ccccc1` as the molecule, how does the Potency read?
**A.** Its Potency is 3.29 µM (active).

**Q.** Which activity change, negative = inhibition does the source give for `CCOc1cc(C(Nc2cc(C)ccn2)c2ccc3cccnc3c2O)ccc1OC` (configuration not stated) here?
**A.** Its activity change, negative = inhibition is -100%.

**Q.** For `COc1cccc(-c2nc(S(=O)(=O)c3ccc(Cl)cc3)c(NCc3ccccc3)o2)c1`, which activity change, negative = inhibition is on record?
**A.** Its activity change, negative = inhibition is -100%.

**Q.** For `O=C(Nc1ccc(F)c(Cl)c1)c1cc(S(=O)(=O)N2CCCc3ccccc32)ccc1F`, which activity change, negative = inhibition is on record?
**A.** Its activity change, negative = inhibition is -100%.

**Q.** For `Cc1cc(C)c(NC(=O)Cn2c(=O)n(Cc3ccc(C(=O)NCc4ccc5c(c4)OCO5)cc3)c(=O)c3ccccc32)c(C)c1`, which Potency is on record?
**A.** Its Potency is 3.29 µM (active).

**Q.** With `CCN1CCN(c2ccc(NS(=O)(=O)c3c(C)nc4sccn4c3=O)cc2Cl)CC1` as the molecule, how does the activity change, negative = inhibition read?
**A.** Its activity change, negative = inhibition is -100%.

**Q.** For `C#CC(C)(CC)NC(=O)Cn1nnc(-c2ccc(OCc3c(F)cccc3Cl)cc2)n1` (configuration not stated), which activity change, negative = inhibition is on record?
**A.** The activity change, negative = inhibition was -100%.

**Q.** Which activity change, negative = inhibition does the source give for `CCOc1ccc(-c2cnc(NCc3ccc(C(F)(F)F)cc3)n2C)cc1` here?
**A.** The activity change, negative = inhibition was -100%.

**Q.** For `CC(=O)N1CCCc2cc(S(=O)(=O)N(Cc3ccccc3)C(C)C)ccc21`, which activity change, negative = inhibition is on record?
**A.** Its activity change, negative = inhibition is -100%.

**Q.** With `CSc1ccc(CCNC(=O)C(C)n2nc(C)c3sc4ccccc4c3c2=O)cc1` (configuration not stated) as the molecule, how does the activity change, negative = inhibition read?
**A.** Its activity change, negative = inhibition is -100%.

**Q.** For `CCOc1c(Br)cc(C2CC(=O)Nc3cc4c(cc32)OCO4)cc1OC` (configuration not stated), which activity change, negative = inhibition is on record?
**A.** Its activity change, negative = inhibition is -100%.
